Keap1 Nrf2 FP: disrupts human Keap1 binding to Nrf2 peptide; Q14145; Keap1 Kelch-Nrf2 peptide fluorescence polarization, 1536-well; inhibition, % at 9.4 µM; hit rate 0.15% among 340,000; AID 504523; in the data active = inhibition above about 12%;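 also: human Keap1 Kelch domain with fluorescein labeled Nrf2 9mer peptide probe; 0% = neutral control wells and 100% = peptide positive control; higher means more block of Keap1 binding to Nrf2 peptide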
Target sequence (Q14145 whole entry, looked up, the tested form may be a part): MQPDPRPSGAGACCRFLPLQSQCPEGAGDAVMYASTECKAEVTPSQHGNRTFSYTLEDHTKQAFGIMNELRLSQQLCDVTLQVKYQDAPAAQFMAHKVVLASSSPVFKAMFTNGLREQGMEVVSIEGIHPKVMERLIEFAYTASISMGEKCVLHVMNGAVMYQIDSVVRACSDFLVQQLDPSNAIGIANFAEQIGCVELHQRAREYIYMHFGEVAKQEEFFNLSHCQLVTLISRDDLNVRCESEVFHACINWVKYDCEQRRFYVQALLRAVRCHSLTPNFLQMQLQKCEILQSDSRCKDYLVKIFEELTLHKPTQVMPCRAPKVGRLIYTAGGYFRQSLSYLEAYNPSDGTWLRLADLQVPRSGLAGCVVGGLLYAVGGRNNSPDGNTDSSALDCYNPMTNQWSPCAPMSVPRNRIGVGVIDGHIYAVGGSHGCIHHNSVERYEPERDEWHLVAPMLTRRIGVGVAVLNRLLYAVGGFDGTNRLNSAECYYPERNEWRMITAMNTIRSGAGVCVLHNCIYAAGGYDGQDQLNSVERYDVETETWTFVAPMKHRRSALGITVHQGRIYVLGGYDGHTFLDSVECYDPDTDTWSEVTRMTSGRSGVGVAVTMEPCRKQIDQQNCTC
LANA DNA inh: inhibitors of KSHV LANA C-terminal domain DNA binding. MBP-C-LANA/FAM-LBS DNA binding, fluorescence polarization. inhibition, % at 9 µM. hit rate 0.078% among 340,000;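 active = highest replicate inhibition at or above 60% at 9 µM, even if other replicates fall short; inactive = all replicates below 60% inhibition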;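 also: 0% = neutral control wells and 100% = 4 µM acridine orange control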
Cardiac RTF inh: cardiac RTF calcium desensitization; IANBD-labeled cardiac RTF, Ca2+ fluorescence; AID 493244; inhibition, % at 7.15 µM; hit rate 0.12% among 340,000; P19429+P45379;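 active = inhibition above the mean inhibition of all tested compounds plus 3 SD, cut at about 17% in these data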;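 also: assay run at fixed EC70 calcium of 1.6 mM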
IDE inh: inhibitors of human insulin-degrading enzyme in cells. P14735. hit rate 0.41% among 320,000. AID 434962. inhibition, % at 5.59 µM. HEK cells, FAbetaB cleavage, fluorescence polarization;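 active = percent inhibition above the average of all tested compounds plus 3 SD, set per screening campaign, cut at about 16% in these data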;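 also: IDE supplied by intact live HEK cells; FP after avidin binding of uncleaved biotin substrate so inhibition keeps polarization high; 0% = DMSO wells and 100% = 60 µM reference IDE inhibitor Ii1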
IDE act: boosts human insulin-degrading enzyme activity in HEK cells; FAbeta-B cleavage, fluorescence polarization; 0% vehicle, 100% cell-free pure enzyme wells; activation, % at 5.96 µM; AID 493087; hit rate 0.073% among 340,000;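 active = activation above the mean of all tested compounds plus 3 SD, set per screening campaign, cut at about 17% in these data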
cardiac RTF act: increases calcium sensitivity of human cardiac regulated thin filaments; IANBD-labeled TnC RTF fluorescence at EC20 calcium; 0% EC20 calcium, 100% full calcium; activation, % at 7.2 µM; hit rate 0.24% among 340,000; AID 493008;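 active = activation above the mean over all tested compounds plus 3 SD, cut at about 30% in these data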;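 also: rise in fluorescence read as greater calcium sensitivity of cardiac thin filaments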
IDE cell inh cf: cellular human IDE inhibition, confirmation. hit rate 51% among 1,200. shares compounds with IDE inh. inhibition, % at 5.59 µM. HEK cells, FAbetaB cleavage, fluorescence polarization;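 active = mean inhibition across triplicate wells above the cutoff set by the earlier primary insulin-degrading enzyme screen, cut at about 16% in these data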;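 also: 0% = DMSO wells and 100% = 60 µM reference IDE inhibitor Ii1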
HEK cytotox: counter-screen for IDE inhibitors: cytotoxicity in HEK cells; shares compounds with IDE inh; HEK293 cytotoxicity, ATP luminescence; inhibition, % at 5.59 µM; hit rate 28% among 1,200; in the data active = inhibition above about 22%;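 also: 0% = vehicle wells and 100% = reference cytotoxic drug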
* = called active by the depositor; i = inactive; . = no result shown. Sampled rows, rich in hits. Any-hit rate of the full collection: about 0.81%.

SMILES | Keap1 Nrf2 FP | LANA DNA inh | Cardiac RTF inh | IDE inh | IDE act | cardiac RTF act | IDE cell inh cf | HEK cytotox
O=C(Nc1nnc(SCc2ccc(Cl)cc2)s1)C1CC(=O)N(Cc2ccccc2)C1 (stereo not drawn) | -2 | 1 | -15 | -1 | 1 | -5 | . | .
COc1cc(/C=C2/SC(=S)N(CC3CCCO3)C2=O)ccc1O (stereo not drawn) | -6 | -8 | -17 | 108* | -95 | -7 | 175* | 13
O=C(Nc1ccccc1SCC1CSc2nc3ccccc3c(=O)n21)c1ccccc1 (stereo not drawn) | 0 | -1 | -5 | 18* | -37 | -2 | 10 | 20
COc1ccc(N=C2NC(=O)/C(=C/c3ccc(O)c(OC)c3)S2)cc1 | 0 | -2 | -6 | 25* | -24 | 3 | 32* | 12
COc1ccc(Cn2c(CCC(=O)Nc3ccc(CC#N)cc3)nc3cccnc32)cc1 | -8 | 1 | 5 | 0 | -6 | -6 | . | .
CCC(C(=O)Nc1cccnc1)c1ccccc1 (stereo not drawn) | -1 | -1 | -6 | -1 | 7 | -3 | . | .
Cc1csc2c(N3CCN(C(=O)Nc4ccc(Cl)c(Cl)c4)CC3)ncnc12 | 2 | 1 | -7 | 21* | -21 | 3 | 9 | 9
Cc1oc(C)c2c(=O)ccc3c(c12)OC(N)=C(C#N)C3c1ccc(F)cc1 (stereo not drawn) | -4 | 7 | -19 | 27* | -86 | 7 | 68* | 10
CC(=O)Nc1sc2c(c1-c1nc3ccccc3s1)CN(C(C)C)CC2 | -8 | 10 | -2 | 30* | -10 | 16 | 5 | 95*
O=C(NCC(c1ccco1)N1CCN(c2ccccc2)CC1)c1ccc2c(c1)OCO2 (stereo not drawn) | 0 | -1 | -11 | -2 | 5 | -2 | . | .
Cc1cc(C)n(CC(O)Cn2ccc3ccccc32)n1 (stereo not drawn) | -2 | 2 | -13 | 8 | 2 | -1 | . | .
CCN(CC(=O)NCc1ccc(Cl)cc1)C(=O)CN1C(=O)NC(CC)(c2ccccc2)C1=O (stereo not drawn) | 4 | 0 | -4 | -3 | -1 | 0 | . | .
CCOc1cccc2sc(Nc3nc4ccc(NC(C)=O)cc4s3)nc12 | -5 | 0 | -6 | 32* | -28 | 2 | 15 | 89*
Cc1ccccc1-n1sc2cc(F)ccc2c1=O | 3 | 1 | -4 | 72* | -46 | -3 | 17* | 80*
COC(=O)c1ccccc1NC(=O)CSc1nc(C)cc(C)n1 | -1 | 0 | 1 | -1 | 10 | 6 | . | .
CCOCCCNc1nc2c(C)cccn2c(=O)c1/C=C1\SC(=S)N(CC(C)C)C1=O | -6 | 2 | 5 | 5 | -1 | 3 | . | .
CCc1ccc(N2CC(C(=O)N3CCN(c4ccccn4)CC3)CC2=O)cc1 (stereo not drawn) | -2 | -10 | 4 | 6 | -2 | -8 | . | .
Cc1ccc(CN2CCC(n3nccc3NC(=O)CCOc3ccccc3)CC2)cc1C | 5 | 1 | 6 | -3 | 8 | 7 | . | .
Cn1c(=O)c2c(ncn2CC(=O)OCC(=O)c2ccc(F)c(F)c2)n(C)c1=O | -2 | -1 | -2 | 1 | -2 | -3 | . | .
CN(C)c1ccc(/C=C2\SC(=S)N(Nc3ncc(C(F)(F)F)cc3Cl)C2=O)cc1 | -6 | 0 | -339 | 49* | -155 | 147* | 130* | 10
O=C(Nc1nc(-c2ccc(S(=O)(=O)N3CCOCC3)cc2)cs1)c1ccccc1 | -5 | -1 | -5 | 22* | -7 | -4 | 3 | 72*
Cc1ccc(Nc2cc(C)nc3ncnn23)cc1 | 0 | 1 | 3 | 4 | 4 | 2 | . | .
O=C(CN1CCOCC1)N/N=C/c1cccc2ccccc12 | -6 | -1 | 2 | -2 | 0 | -7 | . | .
N#C/C(C(=O)Nc1ccc(Cl)cc1)=C(/S)Nc1ccccc1 | -5 | 1 | -15 | 46* | -24 | -8 | 4 | 24*
CC1=C(C(=O)OCc2ccccc2)C(c2ccc(Br)cc2)NC(=O)N1CCCC(=O)O (stereo not drawn) | . | . | . | -8 | . | . | . | .
SMILES | Keap1 Nrf2 FP | LANA DNA inh | Cardiac RTF inh | IDE inh | IDE act | cardiac RTF act | IDE cell inh cf | HEK cytotox
CN(C)C(CNC1CC(C)(C)NC(C)(C)C1)c1cccc(F)c1 (stereo not drawn) | 4 | 1 | -11 | -2 | 5 | -6 | . | .
Cc1cc(N2CCN(c3nc4ccccc4s3)CC2)n2ncnc2n1 | 1 | 12 | -8 | 17* | -25 | -6 | 6 | 75*
CCN(CC)c1ccc(/C=C/C(=O)c2ccc(Br)cc2)cc1 | -19 | 2 | i | 163* | -118 | 476* | 61* | 14
Cc1ccc(N(CC(=O)N/N=C/c2cccc(Br)c2)S(C)(=O)=O)cc1 | 1 | 1 | -4 | 27* | -16 | 5 | 17* | 6
C=CCn1c(C)cc(C)c(C#N)c1=O | 2 | -1 | -8 | 1 | 3 | -6 | . | .
O=C(Cc1cccc(NC(=O)C2CCCN(C(=O)C3CCCC3)C2)c1)Nc1ccc(C(=O)N2CCOCC2)cc1 (stereo not drawn) | -1 | -4 | 1 | . | 2 | -1 | . | .
CN(C)S(=O)(=O)c1cccc(-c2nn(-c3ccccc3)cc2/C=C2\SC(=S)NC2=O)c1 | -11 | 0 | -5 | 26* | -1 | 0 | -3 | 23*
O=[N+]([O-])c1ccc(N2CCN(c3ccc(F)cc3)CC2)nc1 | 1 | 1 | -3 | 1 | 3 | -4 | . | .
Cc1cccc(N2CCN(C(=O)c3cccc(N4C(=O)C5CC=CC(C)C5C4=O)c3)CC2)c1C (stereo not drawn) | 2 | -1 | -7 | 53* | -58 | 0 | 36* | 19
O=C(CSCc1ccc(F)cc1)NCc1cccs1 | 6 | 8 | 5 | -1 | 4 | -4 | . | .
Cc1ccc(CNS(=O)(=O)c2c(N)n(C)c(=O)n(C)c2=O)cc1 | 1 | 2 | 2 | 4 | 0 | 3 | . | .
CC(C)NS(=O)(=O)c1ccc(NC(=S)NC(=O)c2ccc(-c3ccccc3)cc2)cc1 | -4 | 1 | -1 | 39* | -49 | -3 | 25* | 37*
Cc1cccc(NC(=O)c2sc(NC(=O)COc3ccccc3)c(C#N)c2C)c1C | 3 | 1 | 6 | 0 | -1 | 0 | . | .
N#C/C(=C(/O)CSc1ccccn1)c1nc2ccccc2s1 | -3 | 1 | -3 | 30* | -1 | 5 | 5 | 6
O=C(O)Cn1c2c(c3ccccc31)CSc1ccc(Cl)cc1-2 | -4 | 1 | -6 | 24* | -8 | -2 | 3 | 8
CC(=O)Nc1cccc(C(=O)/C=C/c2ccc(N(C)C)cc2)c1 | -37 | 6 | -81 | 56* | -174 | 73* | 51* | 14
Cc1ccc(-c2csc3nc[nH]c(=S)c23)cc1C | -4 | 1 | -5 | 22* | -9 | -5 | 3 | 13

Screens deposited in PubChem BioAssay by several laboratories.
